Bioassay records deposited in PubChem by National Center for Advancing Translational Sciences (NCATS).
hNpr1 antagonist: antagonists of human natriuretic peptide receptor Npr1. HEK293 hNpr1 GloSensor cGMP, ANP-stimulated luminescence. Potency, µM (highest dose often 46.3 µM), inactives show at the highest dose activity change, negative = inhibition, most hits filed as inhibitors. 76,000 tested, 1.6% active. P16066. AID 1347048; calls by dose curve; note: nearly all actives have a fitted effect of over 60% in size
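Compound pre-incubated 30 min at room temperature on GloSensor-loaded HEK293 cells stably carrying hNpr1 and the pGS-40F cGMP biosensor. Stimulation uses hNppA at 0.1 nM final; luminescence is taken at baseline and 20 min post-agonist.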
HEK cytotox: cytotoxic compounds in HEK 293 cells; HEK 293 viability, ATP luminescence (CellTiter-Glo), 48-72 h; Potency, µM (doses to about 115 µM), for the others: top-dose activity change, negative = cytotoxicity, hits mostly inhibitors; 94,000 tested, 6.6% active; AID 1345083; note: nearly all actives have a fitted effect of over 60% in size
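250 HEK 293 cells/well; compound by pintool; incubated 48 or 72 hr at 37 degree Celsius; CellTiter-Glo added, 10 min RT, luminescence imaged.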
FLuc inh: blocks purified firefly luciferase enzyme activity; Potency, µM (top dose mostly 115 µM), actives largely listed as inhibitors; P08659; purified P. pyralis luciferase, luminescence, biochemical; 76,000 tested, 2.5% active; AID 1347043; note: nearly all actives have a fitted effect of over 65% in size
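Biochemical qHTS: compound (6-point titration) added to 10uM D-luciferin plus 10uM ATP in Tris acetate pH 7.5 buffer with Mg, Tween-20 and BSA, then purified enzyme at 10nM; light output imaged.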
NIH3T3 tox: NIH 3T3 cell cytotoxicity. NIH 3T3 viability, CellTiter-Glo ATP luminescence, 48-72 h. Potency, µM (doses to about 96.7 µM), inactives show at the top dose activity change, negative = cytotoxicity, actives largely listed as inhibitors. 94,000 tested, 4.3% active; note: nearly all actives have a fitted effect of over 55% in size
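Luminescent ATP readout (CellTiter-Glo, 10 min RT) after 48 or 72 hr compound exposure of NIH 3T3 cells seeded at 400 cells/well in 1536-well format; quantitative HTS.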
GPT2 inhibitor: inhibitors of human GPT2 alanine aminotransferase; Potency, µM (titrated, usually from 57.7 µM), without a hit: at the top dose activity change, negative = inhibition, actives largely listed as inhibitors; Q8TD30; Recombinant GPT2, coupled pyruvate oxidase/HRP Amplex Red fluorescence; 100,000 tested, 0.25% active; note: nearly all actives have a fitted effect of over 60% in size
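Fluorescence read-out: pyruvate from GPT2 turnover coupled to pyruvate oxidase, HRP and Amplex Red (0.2mM ThPP, 0.2U/mL PO and HRP, 50uM Amplex final). Substrates 250uM a-KG, 2mM L-alanine; enzyme 10ng/uL; 30 min RT.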
The depositor's hits bear a star; i = inactive; u = inconclusive; x = no result given; [ ] = remark or other dose. In the library only some 10% were active in any assay of this set; here they are far more common. Unless noted, calls come from the whole dose curve; as a rule, active = well fitted curve in the direction sought with a large enough effect; inconclusive = small, poorly fitted or top-dose-only effect, or another doubt; inactive = no such curve, though single readings can be large; an effect the other way counts as inactive or inconclusive. % is set by controls: 0 for no effect and ±100 for the full control effect; potency is the fitted concentration of half-maximal effect.

SMILES	hNpr1 antagonist	HEK cytotox	FLuc inh	NIH3T3 tox	GPT2 inhibitor
COc1cc2c(cc1OCc1ccccc1)N([S+](=O)([O-])c1cn(C)cn1)CC21CCN(C)CC1	-2%	u	i	u	i
C[C@@H]1CN(Cc2ccc(F)cc2)CCN1C(=O)COc1ccc(Cl)cc1NC(N)=O	x	x	x	x	0%
Cn1nc(-c2ccccc2)cc1[C@H]1CN2CC[C@H]1C[C@@H]2CNC(=O)Nc1cccc(C#N)c1	5%	-28%	i	-21%	-6%
COc1cc(C)[nH]c(=O)c1CNC(=O)c1c(C)n([C@H](C)C2CCOCC2)c2ccccc12	x	x	x	x	i
Cc1ccccc1-c1ccc2n(c1=O)C[C@H]1C[C@@H]2CN(C(=O)CCC(=O)O)C1	3%[70.6 µM]	-9%[172 µM]	i	1%[174 µM]	u
COc1cc2c(cc1OCc1ccccc1)NC(=O)C21CCN(c2ncccn2)CC1	-27%[70.6 µM]	u	i	u	1%[88.5 µM]
O=C(O)CCC(=O)N1C[C@@H]2C[C@H](C1)c1ccc(-c3ccc(Cl)cc3)c(=O)n1C2	0%[70.6 µM]	2%[172 µM]	i	i	i
COc1ncccc1-c1cnc2[nH]cc(CC(=O)N3CCN(C)CC3)c2c1	3%[70.6 µM]	-25%[172 µM]	i	u	i
Cc1nc(-c2ccc(F)cc2)cc([C@H]2CN3CC[C@H]2C[C@@H]3CNC(=O)NCc2ccccc2)n1	2%	u	i	u	4%
O=C(Cc1ccc(F)cc1F)N1CCN(Cc2ccccc2)CC(O)C1 (centres undefined)	8%	u	i	i	0%
O=C(Cc1cccc(Cl)c1)N1CCN(Cc2ccccc2-c2cccnc2)CC1	x	u	x	u	-9%
C#C[C@H]1CN2CC[C@H]1C[C@@H]2CNCc1cccc(Cl)c1	-5%[70.6 µM]	126µM*	i	u	-3%[88.5 µM]
CCC(CC)c1cc([C@H]2CN3CC[C@H]2C[C@@H]3CNC(=O)Nc2cccc(C#N)c2)nc(-c2ccncc2)n1	-16%	u	i	79µM*	-5%
Cc1nc(-c2ccccc2)cc([C@H]2CN3CC[C@H]2C[C@@H]3CNS(C)(=O)=O)n1	-9%[70.6 µM]	-21%[172 µM]	i	u	i
O=C(NCc1ccccc1)[C@H]1CN2CC[C@H]1C[C@@H]2Cn1cc(CO)nn1	2%[70.6 µM]	-18%[172 µM]	i	-22%[174 µM]	2%[88.5 µM]
Cc1nc(-c2ccccc2)cc([C@H]2CN3CC[C@H]2C[C@@H]3CNC(=O)N2CCOCC2)n1	5%[70.6 µM]	u	i	89µM*	0%[88.5 µM]
CCCNC(=O)OC[C@H]1C[C@@H]2CCN1C[C@@H]2c1cc(-c2ccc(F)cc2)nc(C)n1	-1%[70.6 µM]	u	i	u	i
COc1ccccc1-c1cc([C@H]2CN3CC[C@H]2C[C@@H]3CNS(=O)(=O)c2ccccc2)n(C)n1	1%	u	i	32µM*	0%
O=C(c1ccc2c(c1)OCO2)N1[C@H]2CC[C@@H]1c1cnc(-c3ccc(F)cc3)nc1C2	-11%	45µM*	i	u	-8%
Cn1nc(-c2cccs2)cc1[C@H]1CN2CC[C@H]1C[C@@H]2COC(=O)Nc1ccccc1	-16%[70.6 µM]	45µM*	i	35µM*	i
COc1ccccc1-c1cc([C@H]2CN3CC[C@H]2C[C@@H]3COC(=O)Nc2ccccc2)n(C)n1	-2%	u	i	u	i
COc1ccccc1-c1cc([C@H]2CN3CC[C@H]2C[C@@H]3COC(=O)Nc2ccc(C(C)C)cc2)n(C)n1	-1%	28µM*	i	22µM*	3%
COc1cncc(-c2cc3c(cc2OC)C2(CCN(C(C)=O)CC2)C(=O)N3)c1	0%[70.6 µM]	-15%[172 µM]	i	32µM*	3%[88.5 µM]
Cn1nc(-c2ccc3ccccc3c2)cc1[C@H]1CN2CC[C@H]1C[C@@H]2CNC(=O)Nc1ccccc1	0%	u	i	20µM*	-3%
COc1ccc(CC(=O)N2CC3(CCN(C)CC3)c3cc(OC)c(OCc4ccccc4)cc32)cc1	6%	32µM*	i	u	i
COc1ccc(CNC[C@H]2C[C@@H]3CCN2C[C@@H]3c2cc(-c3cccs3)nn2C)cc1	1%[70.6 µM]	45µM*	i	u	-3%[88.5 µM]
